Our source for the Inhibition values is ChEMBL document CHEMBL1157539, “Thousands of chemical starting points for antimalarial lead identification” (Nature, 2010).

Common to all, as to assay type: functional
The subject of assay [1] is Plasmodium falciparum. The assay is described as follows: GSK_TCMDC: Inhibition of Plasmodium falciparum 3D7 in whole red blood cells, using parasite LDH activity as an index of growth. Test compounds present at 2uM.
The test system of assay [2] is Plasmodium falciparum. Nature of the assay: GSK_TCMDC: Inhibition of Plasmodium falciparum Dd2 in whole red blood cells, using parasite LDH activity as an index of growth. Test compounds present at 2uM.
Assay [3] relates to HepG2. Nature of the assay: GSK_TCMDC: Percent inhibition of human HepG2 cell line. Test compounds present at 10uM.

A word on the Inhibition: it is the share of the control response that was lost under treatment. As for `CC1CCN(CC[C@H]2CCCN2S(=O)(=O)c2cccc(NC(=O)Nc3ccc(C(F)(F)F)cc3)c2)CC1`, the Inhibition in assay [1] amounted to 100%; in assay [2], 41%; in assay [3], 12%.
The corresponding values for `Cc1nc(C)c(-c2ccc(S(=O)(=O)c3ccc(Cl)cc3)cc2)c(O)c1Cl` are 98%, 96% and 0%.
On to `Cl.Oc1cccc(Nc2ccnc3cc(-c4ccncc4)ccc23)c1`, for which the Inhibition was determined as 100% in assay [1], 99% in assay [2] and 8% in assay [3].
The corresponding values for `CS(=O)(=O)c1ccccc1CNC(=O)c1cccc(-c2ccc(-c3nc4cc(C(F)(F)F)ccc4[nH]3)cc2)c1` are 95%, 7% and 86%.
The corresponding values for `Cc1cccc2[nH]c(-c3cc(-c4cccc(Cl)c4)cnc3N)nc12.O=C(O)C(F)(F)F` are 100%, 99% and 32%.
On to `CC(C)Nc1ccc(Nc2ccnc3cc4ccccc4cc23)cc1`, for which the Inhibition in assay [1] stood at 100%; in assay [2], 81%; in assay [3], 37%.
The matching figures for `CCCCCCSc1nnc(COc2cccc3ccccc23)n1-c1ccc(OC)cc1`: 99%, 100% and 19%.
The corresponding values for `COc1ccc(CN2CCCN(Cc3cccc(NC(=O)c4ccc(-c5ccccc5)cc4)c3)CC2)cc1.O=C(O)C(F)(F)F` are 94%, 24% and 37%.
As to `O=C(Nc1ccccc1Cc1ccccc1)c1ccccc1[N+](=O)[O-]`, the Inhibition in assay [1] amounted to 98%; in assay [2], 59%; in assay [3] it was 0%.
The matching figures for `CC(=O)N1Cc2ccccc2C1=O`: 97%, 0% and 10%.
For the compound `COc1cccc(C2=CC(C)(C)Oc3cc(OCCN(C)C)ccc32)c1.Cl`, the values for the Inhibition in assay [1], in assay [2] and in assay [3] were 97%, 96% and 57%, respectively.
In the case of `Cc1ccc(-c2ccc3c(c2)C=C(C(=O)NC2CCN(CCNC(=O)c4cccs4)CC2)CCC3)cc1.O=C(O)C(F)(F)F`, the Inhibition came out at 90% in assay [1], 30% in assay [2] and 27% in assay [3].
The corresponding values for `CN1CCN(Cc2ccc(-c3ccc4c(Nc5cc(O)c(Cl)cc5F)ccnc4c3)o2)CC1` are 100%, 99% and 2%.
The matching figures for `Cc1cccc(-c2cccc(CNc3nc(NCCc4ccc(O)cc4)nc(N4CCNCC4)n3)c2)c1.O=C(O)C(F)(F)F`: 84%, 0% and 50%.
For the compound `COc1ccccc1CCN(C)CCN1CCC(NC(=O)c2ccc(-c3ccc(C(F)(F)F)cc3)cc2)CC1`, the Inhibition in assay [1] was determined as 92%; in assay [2], 15%; in assay [3], 46%.
The matching figures for `O=C(NCCN1CCCCC1)N1CCCN(c2ncnc3cc(-c4ccccc4)sc23)CC1.O=C(O)C(F)(F)F`: 89%, 80% and 2%.
As for `COc1ccc2nccc([C@@H](O)CN3CCC(NC(=O)/C=C/c4cc(F)cc(NC(C)=O)c4)CC3)c2c1`, the Inhibition stood at 97% in assay [1], 49% in assay [2] and 7% in assay [3].
The corresponding values for `O=C(Nc1ccc(Cl)cc1)c1cc(Cl)ccc1NC(=O)C1(c2ccc(Cl)cc2)CCCC1` are 85%, 29% and 13%.
With `CCOc1cc(N)c2nc3ccc([N+](=O)[O-])cc3cc2c1`, the figures for the Inhibition in assay [1], in assay [2] and in assay [3] were 100%, 78% and 73%, respectively.
The matching figures for `CC(C)N1CCCN(C(=O)C2CCN(c3ccc(C(=O)N4CCCC4)cn3)CC2)CC1.Cl`: 86%, 12% and 41%.
Consider `CC(CN(C)C)C(=O)Nc1ccc(-c2cccc(-c3nc4ccccc4[nH]3)c2)cc1` (configuration not stated), for which the Inhibition is listed as 99% in assay [1], 57% in assay [2] and 68% in assay [3].
The matching figures for `CCCc1cc(NCC)nc(Nc2ccc(C)cc2)n1`: 95%, 16% and 22%.
The matching figures for `CC(C)(CN1CCCC1)CN(Cc1ccc(-c2ccc(C(F)(F)F)cc2)cc1)C(=O)Cn1c(CCc2cccc(F)c2F)nc(=O)c2ccccc21.O=C(O)C(O)C(O)C(=O)O`: 97%, 64% and 57%.
The corresponding values for `O=C(Nc1ccc2c(c1)CCN2C1CCN(Cc2cc(F)cc(F)c2F)C1)c1ccco1` (configuration not stated) are 96%, 95% and 0%.
Consider `Br.CC1(C)NC(N)=NC(=N)N1OCCCOc1ccccc1Cl`, for which the Inhibition in assay [1] is on record as 96%; in assay [2], 94%; in assay [3], 64%.
On to `COc1ccccc1CNc1nc(Nc2ccccc2C)nc2ccccc12`, for which the Inhibition in assay [1] is reported as 100%; in assay [2], 67%; in assay [3], 24%.
As to `CCc1c(C(=O)NC2CCC(N3CCC(c4ccccc4OC)CC3)CC2)[nH]c2ccc(OC)cc12` (configuration not stated), the Inhibition was determined as 100% in assay [1], 99% in assay [2] and 43% in assay [3].
The matching figures for `CC1(C)N=C(N)N=C(N)N1c1cc(Cl)c(Cl)c(Cl)c1.CCS(=O)(=O)O`: 93%, 31% and 68%.
The corresponding values for `O=C(Nc1cccc(-c2nn3ccccc3c2-c2ccnc(Nc3ccc(NCCCN4CCOCC4)c(F)c3)n2)c1)c1c(F)cccc1F` are 100%, 97% and 86%.
